This is an account of results in PubChem BioAssay (Tox21).

Test [1] can be described thus: qHTS assay to identify small molecule agonists of the TGF-beta/Smad signaling pathway - cell viability counter screen (AID 1346829). Also: top concentration of the series differs between compounds; nearly all actives have a fitted effect of over 45% in size. A digest of the protocol:
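Tox21 qHTS format: SBE-bla HEK 293T cells treated with DMSO-dissolved compounds for 5 hr; CellTiter-Glo luminescence after 30 min at room temperature.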
(In qHTS, concentration-response curves come from the screen itself.)

Test [2] can be described thus: qHTS assay to identify small molecule agonists of the TGF-beta/Smad signaling pathway (AID 1346859; active = well fitted activation curve with a large enough effect in the signal ratio in the repeat runs, not every such curve was filed as active; the % refers to the signal ratio; also: series mostly up to about 77 µM). A digest of the protocol: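 Dual-wavelength fluorescence (460/530 nm emission) quantified beta-lactamase expression under the Smad binding element in HEK 293T cells following 5 hr compound treatment at 37 C.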
For test [3], the target named is Thyrotropin-releasing hormone receptor (Homo sapiens) (UniProt P34981). Description: qHTS assay to identify small molecule antagonists of the thyrotropin-releasing hormone receptor (TRHR) signaling pathway (AID 1346877; active = well fitted inhibition curve with a large enough effect in the repeat runs, not every such curve was filed as active; also: series mostly up to about 51 µM). In a few lines:
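Cells (TRHR-HEK293) are plated and kept 18 h at 37 °C/5% CO2. A calcium-sensitive dye is added for 2 h, compound follows for 5 min at room temperature, and TRH is then given at 1 nM final.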

Test [4] shares this target. Description: qHTS assay to identify small molecule agonists of the thyrotropin-releasing hormone receptor (TRHR) signaling pathway (AID 1346891; calls by dose curve;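 also: HEK293 cells expressing TRHR with calcium dye readout; series mostly up to about 58 µM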). In a few lines: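 Kinetic fluorescence (3 min, 1 s intervals) reported intracellular calcium after compound transfer onto TRHR-Hek293 cells pre-loaded with dye for 2 h at 37 °C.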
Test [5] can be described thus: Human pregnane X receptor (PXR) small molecule agonists, qHTS cell viability counter screen (AID 1346977). Also: nearly all actives have a fitted effect of over 50% in size. A digest of the protocol:
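HepG2 cells stably carrying the PXR-Luc reporter are cultured with 5% charcoal-stripped FBS and treated with compounds for 24hr. CellTiter-Fluor is added at 23hr and fluorescence is read after 1hr.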

A short description of test [6]: Caspase-3/7 induction in HepG2 cells by small molecules, qHTS assay (AID 1346978). Also: nearly all actives have a fitted effect of over 15% in size. In a few lines:
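Wild-type HepG2 cells, 2,000/well, settled 5 hr at 37 C and 5% CO2, then compound-treated for 17 hr; caspase-3/7 activity read by luminescent Caspase-Glo 3/7 after 30 min at room temperature.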

A short description of test [7]: Caspase-3/7 induction in CHO-K1 cells by small molecules, qHTS cell viability counter screen (AID 1346979). Also: nearly all actives have a fitted effect of over 35% in size. Also: potency is read from the fitted curve at half-maximal effect. In a few lines:
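Seeding: 1,500 CHO-K1 cells/well. Rest: 5hr, 37C. Treatment: compounds in DMSO, 16hr. Read: CellTiter-Fluor, 1hr, fluorescence.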

A short description of test [8]: Caspase-3/7 induction in CHO-K1 cells by small molecules, qHTS assay (AID 1346980). Also: nearly all actives have a fitted effect of over 15% in size. A digest of the protocol: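 Wild-type CHO-K1 cells exposed to compounds for 17hr at 37 C, 5% CO2. Caspase-3/7 activity then measured by Caspase-Glo 3/7 luminescence after 30min at room temperature.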
The nature of test [9]: Caspase-3/7 induction in HepG2 cells by small molecules, qHTS cell viability counter screen (AID 1346981). Also: series mostly up to about 92 µM; nearly all actives have a fitted effect of over 30% in size. A digest of the protocol:
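Steps: seed 2,000 HepG2 cells per well; incubate 5 hr at 37 C; pin-add compounds in DMSO; incubate 16 hr; add CellTiter-Fluor; after 1 hr at 37 C and 5% CO2, read fluorescence.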

The target of test [10] is Cytochrome P450 2D6 (Homo sapiens) (UniProt P10635). Briefly: Cytochrome P450 Family 2 Subfamily D Member 6 (CYP2D6) small molecule antagonists: luciferase reporter qHTS assay (AID 1671196). Also: series mostly up to about 120 µM; nearly all actives have a fitted effect of over 50% in size. In a few lines:
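P450-Glo format: CYP2D6 converts a proluciferin substrate to luciferin in an NADPH-driven reaction lasting 1 h at room temperature. Light output, proportional to CYP2D6 activity, reflects interference by test chemicals.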
On the technique in general: A reporter such as luciferase makes a cellular process visible.

The target of test [11] is Cytochrome P450 2C9 (Homo sapiens) (UniProt P11712). Briefly: Cytochrome P450 Family 2 Subfamily C Member 9 (CYP2C9) small molecule antagonists: luciferase reporter qHTS assay (AID 1671198). Also: series mostly up to about 120 µM; nearly all actives have a fitted effect of over 50% in size. A digest of the protocol:
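P450-Glo proluciferin substrate with CYP2C9 enzyme; 10 min RT preincubation, then NADPH regeneration 1 h at 37C; luciferin detection reagent 20 min RT, luminescence in relative luminescence units.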

For test [12], the target named is Cytochrome P450 1A2 (Homo sapiens) (UniProt P05177). Description: Cytochrome P450 Family 1 Subfamily A Member 2 (CYP1A2) small molecule antagonists: luciferase reporter qHTS assay (AID 1671199). Also: nearly all actives have a fitted effect of over 50% in size. Also: potency is read from the fitted curve at half-maximal effect. In a few lines: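 Inhibition of CYP1A2 conversion of proluciferin to luciferin, detected by luminescence. Reaction run 1 h at room temperature with NADPH regeneration after brief compound preincubation.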
Cytochrome P450 1A2 (Homo sapiens), sequence (P05177 whole entry, looked up): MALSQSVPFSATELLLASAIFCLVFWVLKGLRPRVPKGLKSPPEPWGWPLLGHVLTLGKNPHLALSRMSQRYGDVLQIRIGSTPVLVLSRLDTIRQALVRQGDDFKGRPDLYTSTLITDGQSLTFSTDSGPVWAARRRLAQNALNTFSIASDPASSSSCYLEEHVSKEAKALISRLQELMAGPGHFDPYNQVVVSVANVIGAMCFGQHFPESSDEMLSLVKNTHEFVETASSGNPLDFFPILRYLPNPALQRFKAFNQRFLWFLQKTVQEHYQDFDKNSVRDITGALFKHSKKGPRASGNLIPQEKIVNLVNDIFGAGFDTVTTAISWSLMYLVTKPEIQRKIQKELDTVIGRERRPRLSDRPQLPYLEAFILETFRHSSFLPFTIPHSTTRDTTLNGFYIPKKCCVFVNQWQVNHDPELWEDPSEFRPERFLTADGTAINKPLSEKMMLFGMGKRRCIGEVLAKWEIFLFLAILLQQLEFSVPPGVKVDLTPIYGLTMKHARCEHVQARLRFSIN

For test [13], the target named is Voltage-gated inwardly rectifying potassium channel KCNH2 (Homo sapiens) (UniProt Q12809). Description: Human Ether-a-go-go-Related Gene (hERG) channel small molecule antagonists: fluorescence cell-based qHTS assay (AID 1671200). A digest of the protocol: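 First, 1000 cells per well are seeded and cultured overnight at 37 C. Next, FluxOR II dye is loaded for 1 h at room temperature, protected from light. After 10 more minutes, stimulus is added and fluorescence is read.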
Voltage-gated inwardly rectifying potassium channel KCNH2 (Homo sapiens), sequence (Q12809 whole entry, looked up): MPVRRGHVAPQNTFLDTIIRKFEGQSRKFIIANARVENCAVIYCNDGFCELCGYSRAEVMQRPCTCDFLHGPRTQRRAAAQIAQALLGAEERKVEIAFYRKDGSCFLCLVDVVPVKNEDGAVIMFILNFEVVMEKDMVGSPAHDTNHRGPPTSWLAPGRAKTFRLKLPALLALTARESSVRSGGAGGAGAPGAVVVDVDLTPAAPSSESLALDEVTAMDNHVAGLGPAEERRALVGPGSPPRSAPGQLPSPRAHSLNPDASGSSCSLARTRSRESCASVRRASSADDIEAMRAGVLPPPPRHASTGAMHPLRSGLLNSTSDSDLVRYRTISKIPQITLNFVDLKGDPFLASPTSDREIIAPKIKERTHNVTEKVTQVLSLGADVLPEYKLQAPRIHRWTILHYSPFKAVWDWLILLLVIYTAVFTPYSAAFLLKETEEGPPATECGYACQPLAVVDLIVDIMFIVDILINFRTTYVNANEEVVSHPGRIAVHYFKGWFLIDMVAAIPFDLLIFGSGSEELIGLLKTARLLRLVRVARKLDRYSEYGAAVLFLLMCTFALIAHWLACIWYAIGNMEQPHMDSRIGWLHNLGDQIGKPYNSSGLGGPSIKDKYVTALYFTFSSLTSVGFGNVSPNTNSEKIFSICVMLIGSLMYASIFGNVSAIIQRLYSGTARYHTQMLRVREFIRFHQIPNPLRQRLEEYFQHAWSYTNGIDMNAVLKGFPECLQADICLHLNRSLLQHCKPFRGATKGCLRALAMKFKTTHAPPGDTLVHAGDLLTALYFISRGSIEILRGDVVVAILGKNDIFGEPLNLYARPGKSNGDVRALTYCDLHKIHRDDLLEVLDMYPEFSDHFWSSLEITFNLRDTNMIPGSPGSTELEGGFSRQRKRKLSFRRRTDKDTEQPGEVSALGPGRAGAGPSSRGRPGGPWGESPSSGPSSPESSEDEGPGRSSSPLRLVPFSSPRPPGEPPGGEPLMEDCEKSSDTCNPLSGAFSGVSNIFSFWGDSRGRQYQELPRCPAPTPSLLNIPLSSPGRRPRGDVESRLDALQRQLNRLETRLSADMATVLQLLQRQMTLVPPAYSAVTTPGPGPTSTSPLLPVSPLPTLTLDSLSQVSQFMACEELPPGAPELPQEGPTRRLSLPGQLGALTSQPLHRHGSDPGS
(In general: The hERG channel carries a current that helps repolarise heart muscle cells.)

The target of test [14] is Cytochrome P450 3A4 (Homo sapiens) (UniProt P08684). Description: Cytochrome P450 Family 3 Subfamily A Member 4 (CYP3A4) small molecule antagonists: luciferase reporter qHTS assay (AID 1671201). In a few lines:
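Enzyme and proluciferin substrate are mixed with test chemicals for 10 min, then NADPH regeneration system drives turnover for 1 h at room temperature. A detection reagent halts the reaction; luminescence after 20 min gives relative activity.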

Test [15] has as its target Nuclear receptor subfamily 1 group I member 2 (Homo sapiens) (UniProt O75469). Briefly: Human pregnane X receptor (PXR) small molecule agonists, qHTS assay (AID 1346982). Also: nearly all actives have a fitted effect of over 35% in size. A digest of the protocol:
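Agonist mode qHTS: PXR-Luc HepG2 cells plated 5 hr before DMSO-dissolved compounds were pinned in, cultured 24 hr at 37 C, 5% CO2; ONE-Glo luminescence readout.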

Test [16] addresses Cytochrome P450 2C19 (Homo sapiens) (UniProt P33261). Briefly: Cytochrome P450 Family 2 Subfamily C Member 19 (CYP2C19) small molecule antagonists: luciferase reporter qHTS assay (AID 1671197). Also: series mostly up to about 120 µM; nearly all actives have a fitted effect of over 65% in size. In a few lines: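 Relative luminescence units recorded 20 min after the detection reagent stopped a 1 h, 37C CYP2C19 reaction on proluciferin substrate, which was started by NADPH regeneration following 10 min room-temperature compound preincubation; ketoconazole positive control.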

Test [17] deals with Nuclear receptor subfamily 1 group I member 2 (Rattus norvegicus) (UniProt Q9R1A7). Description: Rat pregnane X receptor (rPXR) activation by small molecules, qHTS assay (AID 1346983). Also: nearly all actives have a fitted effect of over 20% in size. As to conditions: rPXR luciferase reporter cells, One-Glo luminescence, 24 h; stronger effect = higher value. A digest of the protocol:
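Cell-based rPXR activation assay: rPXR cells, 2,000 per well, rested 5hr at 37 C, then exposed to compounds in DMSO for 24 hr at 37 C. Luciferase activity read by One-Glo luminescence after 30 min at room temperature.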

Test [18] concerns the target Nuclear receptor subfamily 1 group I member 2 (Homo sapiens) (UniProt O75469). Description: CYP3A4 induction through human pregnane X receptor (PXR) by small molecules, qHTS assay (AID 1346984). Also: nearly all actives have a fitted effect of over 40% in size. In a few lines:
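Steps: seed DPX-2 cells, 5 hr at 37C; pin-transfer compounds; 24 hr at 37C; add Luciferin-IPA (3uM final), 3 hr at 37C; add One-Glo, 30 min RT; read luminescence.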

Test [19] has the same target. Description: Human pregnane X receptor (PXR) activation by small molecules, qHTS assay (AID 1346985). Also: nearly all actives have a fitted effect of over 40% in size. In a few lines: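 DPX-2 cells (HepG2 co-transfected with a PXR response element and a CYP3A4-promoter luciferase construct) were seeded at 2,000 per well, rested 5 hr at 37C, then exposed to DMSO-dissolved compounds for 24 hr. Activation was read as luciferase luminescence.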

The structures appear in SMILES notation. A number with no mark means an inactive call. Results filed as inconclusive are left out. The source made the active and inactive calls. Unless noted, calls follow the shape of the dose curve; as a rule, active = well fitted curve in the direction sought with a large enough effect in the repeat runs; inconclusive = weak or mixed curves; inactive = no such curve, though single readings can be large; an effect the other way counts as inactive or inconclusive. Positions of bridges follow the written chain, without caps; N, C: chain ends. Non-standard residues stand in square brackets, D forms with d. Residues, ends and D or L forms follow the SMILES beside them. hArg = N=C(N)NCCCC[C@H](N)C(=O)O; Mpa = O=C(O)CCS
% is scaled to controls: 0 for no effect and ±100 for the full control effect.

Cytochrome P450 2C9 (Homo sapiens), sequence (P11712 whole entry, looked up): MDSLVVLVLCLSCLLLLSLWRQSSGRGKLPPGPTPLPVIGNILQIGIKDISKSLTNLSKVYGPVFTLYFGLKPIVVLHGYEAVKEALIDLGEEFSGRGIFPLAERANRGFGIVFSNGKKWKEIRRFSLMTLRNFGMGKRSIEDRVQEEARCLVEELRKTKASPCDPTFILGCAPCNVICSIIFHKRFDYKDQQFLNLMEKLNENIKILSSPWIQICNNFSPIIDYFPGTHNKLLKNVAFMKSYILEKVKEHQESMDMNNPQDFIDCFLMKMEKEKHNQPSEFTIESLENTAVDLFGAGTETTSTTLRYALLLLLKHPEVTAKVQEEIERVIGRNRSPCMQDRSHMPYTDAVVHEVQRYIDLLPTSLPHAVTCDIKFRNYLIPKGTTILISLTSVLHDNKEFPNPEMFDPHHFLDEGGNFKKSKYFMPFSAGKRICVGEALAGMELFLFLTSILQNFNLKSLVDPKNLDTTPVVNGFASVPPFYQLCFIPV
Cytochrome P450 2D6 (Homo sapiens), sequence (P10635 whole entry, looked up): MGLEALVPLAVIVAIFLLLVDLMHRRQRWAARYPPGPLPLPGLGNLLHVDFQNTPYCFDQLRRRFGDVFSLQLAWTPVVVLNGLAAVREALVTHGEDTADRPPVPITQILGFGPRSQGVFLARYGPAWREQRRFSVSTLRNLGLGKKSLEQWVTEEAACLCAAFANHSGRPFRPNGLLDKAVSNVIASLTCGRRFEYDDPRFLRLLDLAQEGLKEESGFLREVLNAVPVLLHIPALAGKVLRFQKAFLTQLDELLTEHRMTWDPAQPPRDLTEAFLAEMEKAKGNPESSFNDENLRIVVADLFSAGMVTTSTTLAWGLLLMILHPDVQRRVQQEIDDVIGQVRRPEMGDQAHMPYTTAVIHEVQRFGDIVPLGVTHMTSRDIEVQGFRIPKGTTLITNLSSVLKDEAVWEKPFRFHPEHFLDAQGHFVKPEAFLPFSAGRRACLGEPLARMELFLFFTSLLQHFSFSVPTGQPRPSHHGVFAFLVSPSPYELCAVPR
Nuclear receptor subfamily 1 group I member 2 (Rattus norvegicus), sequence (Q9R1A7 whole entry, looked up): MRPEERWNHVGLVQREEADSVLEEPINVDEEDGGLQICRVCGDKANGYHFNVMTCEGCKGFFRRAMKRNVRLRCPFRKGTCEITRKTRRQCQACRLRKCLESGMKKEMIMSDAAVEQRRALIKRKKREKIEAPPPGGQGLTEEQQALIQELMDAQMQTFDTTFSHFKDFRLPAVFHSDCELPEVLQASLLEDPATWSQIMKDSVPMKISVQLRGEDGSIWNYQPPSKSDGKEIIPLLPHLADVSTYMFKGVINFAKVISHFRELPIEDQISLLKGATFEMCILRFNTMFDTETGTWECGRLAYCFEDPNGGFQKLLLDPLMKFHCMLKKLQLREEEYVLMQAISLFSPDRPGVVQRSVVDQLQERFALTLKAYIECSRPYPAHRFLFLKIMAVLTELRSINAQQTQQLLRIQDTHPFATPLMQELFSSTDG
Cytochrome P450 3A4 (Homo sapiens), sequence (P08684 whole entry, looked up): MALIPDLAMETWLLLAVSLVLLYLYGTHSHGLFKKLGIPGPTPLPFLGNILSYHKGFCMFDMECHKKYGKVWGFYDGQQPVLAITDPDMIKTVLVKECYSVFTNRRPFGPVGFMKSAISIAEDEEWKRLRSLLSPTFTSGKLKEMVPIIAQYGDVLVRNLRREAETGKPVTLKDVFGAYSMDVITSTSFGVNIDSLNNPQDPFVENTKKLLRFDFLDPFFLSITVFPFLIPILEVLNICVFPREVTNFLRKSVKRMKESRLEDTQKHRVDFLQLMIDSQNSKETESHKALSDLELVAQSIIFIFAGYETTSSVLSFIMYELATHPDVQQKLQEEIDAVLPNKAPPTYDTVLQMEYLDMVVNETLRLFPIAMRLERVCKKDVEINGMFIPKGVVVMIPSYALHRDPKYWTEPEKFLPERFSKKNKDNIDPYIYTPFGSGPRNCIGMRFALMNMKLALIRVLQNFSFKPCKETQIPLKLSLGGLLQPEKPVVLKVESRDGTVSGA
Nuclear receptor subfamily 1 group I member 2 (Homo sapiens), sequence (O75469 whole entry, looked up): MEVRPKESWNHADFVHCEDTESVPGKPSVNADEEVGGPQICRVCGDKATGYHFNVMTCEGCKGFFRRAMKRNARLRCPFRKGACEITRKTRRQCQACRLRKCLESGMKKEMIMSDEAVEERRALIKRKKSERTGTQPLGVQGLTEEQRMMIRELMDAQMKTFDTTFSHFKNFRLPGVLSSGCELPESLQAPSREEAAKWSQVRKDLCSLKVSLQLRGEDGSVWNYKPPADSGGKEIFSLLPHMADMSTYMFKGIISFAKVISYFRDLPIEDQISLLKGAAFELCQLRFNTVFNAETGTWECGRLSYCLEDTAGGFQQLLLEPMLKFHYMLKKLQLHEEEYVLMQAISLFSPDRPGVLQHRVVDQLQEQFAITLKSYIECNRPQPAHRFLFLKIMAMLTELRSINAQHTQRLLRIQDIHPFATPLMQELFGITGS
Cytochrome P450 2C19 (Homo sapiens), sequence (P33261 whole entry, looked up): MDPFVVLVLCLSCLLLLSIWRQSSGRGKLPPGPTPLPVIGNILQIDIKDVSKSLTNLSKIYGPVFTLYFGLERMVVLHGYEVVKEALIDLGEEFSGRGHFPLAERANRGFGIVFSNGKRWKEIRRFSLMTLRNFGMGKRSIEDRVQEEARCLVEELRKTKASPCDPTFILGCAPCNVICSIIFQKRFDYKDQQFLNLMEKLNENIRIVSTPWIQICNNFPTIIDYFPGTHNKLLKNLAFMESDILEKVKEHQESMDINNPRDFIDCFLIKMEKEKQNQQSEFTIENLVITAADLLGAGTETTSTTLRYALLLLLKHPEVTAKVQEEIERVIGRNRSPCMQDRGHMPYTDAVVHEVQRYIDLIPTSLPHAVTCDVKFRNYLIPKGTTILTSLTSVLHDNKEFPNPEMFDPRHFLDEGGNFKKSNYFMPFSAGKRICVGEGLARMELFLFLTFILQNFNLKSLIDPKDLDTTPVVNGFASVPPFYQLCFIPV
Thyrotropin-releasing hormone receptor (Homo sapiens), sequence (P34981 whole entry, looked up): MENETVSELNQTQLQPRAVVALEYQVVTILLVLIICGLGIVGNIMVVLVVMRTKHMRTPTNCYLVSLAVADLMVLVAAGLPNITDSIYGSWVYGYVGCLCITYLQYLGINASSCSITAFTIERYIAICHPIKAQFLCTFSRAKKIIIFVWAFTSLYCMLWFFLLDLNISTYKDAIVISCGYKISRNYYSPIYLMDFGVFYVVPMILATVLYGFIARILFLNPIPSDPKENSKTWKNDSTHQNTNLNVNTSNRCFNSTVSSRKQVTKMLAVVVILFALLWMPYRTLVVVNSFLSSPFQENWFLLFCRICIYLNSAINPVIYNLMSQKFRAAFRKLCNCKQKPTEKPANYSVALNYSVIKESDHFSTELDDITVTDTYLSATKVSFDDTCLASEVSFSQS

Turning to `CC(=O)CC(=O)OC(C)(C)C`, the compound was called inactive in test [1], in [2], in test [3], in [4], in [5] and in test [6]. The call in [8] and in [9] was inactive. In addition, the Potency result in [7], in [10], in test [11], in [12], in test [13] and in [14] was “inactive” in each case.

Regarding `CNCCS(=O)(=O)O`, the outcome in test [1], in test [2], in test [3], in test [4], in test [5] and in [6] was inactive. Moreover, in test [9], the call was inactive. Besides, the Potency result in test [7], in test [10], in test [11], in [13] and in test [14] was “inactive” in each case. Besides, the Potency in test [12] is 35.9 µM (active).

As for `CC(C)OC(=O)CCC(=O)OC(C)C`, the compound was called inactive in test [1], in test [2], in [3], in [4], in test [5] and in [6]. For the same compound, the compound was called inactive in test [8] and in [9]. Besides, the Potency entry in test [15], in test [10], in [16], in test [11], in test [12] and in test [13] was “inactive” throughout. Moreover, the Potency result in [14] was “inactive”.

As for `NC(=O)[C@@H]1CSSCCC(=O)N[C@@H](CCCCN=C(N)N)C(=O)NCC(=O)N[C@@H](CC(=O)O)C(=O)N[C@@H](Cc2c[nH]c3ccccc23)C(=O)N2CCC[C@H]2C(=O)N1` ([Mpa][hArg]GDWPC-NH2; disulfide 1-7), the outcome in test [1], in test [2], in test [3], in [4], in [5] and in test [6] was inactive. Further, the compound was classed as inactive in [9]. In test [7], the Potency was 10.6 µM (active). The Potency result in test [15], in test [18], in test [19], in test [16], in [11] and in [12] was “inactive” throughout. In addition, in test [14], the Potency entry is “inactive”. Further, the max activation in test [17] is -0.95%.

`O=C(Cn1ccnc1[N+](=O)[O-])NCc1ccccc1`: the call in test [1], in [2], in test [3], in [4], in test [5] and in test [6] was inactive. Besides, the compound was called inactive in test [8] and in test [9]. Besides, the Potency entry in test [15], in [18], in test [19], in test [11], in test [12] and in test [13] was “inactive” throughout. The Potency entry in test [14] is “inactive”. In addition, in test [17], the max activation was -1.78%.

In the case of `CCCCCCC1(C)CCC(=O)O1` (stereo not given), the call in test [1], in [2], in [3], in test [4], in [5] and in test [6] was inactive. In addition, in [9], the result was inactive. Moreover, the Potency entry in test [7], in [15], in test [10], in test [11] and in test [14] was “inactive” in each case.

Turning to `CSc1cnccn1`, the call in test [1], in test [2], in test [3], in test [4], in test [5] and in test [6] was inactive. The result in test [8] and in [9] was inactive. Besides, the Potency entry in [15], in test [10], in test [16], in test [11], in test [12] and in [13] was “inactive” throughout. Besides, in test [14], the Potency result was “inactive”.

For the compound `CN1CCOC(c2ccccc2)c2ccccc2C1` (stereo not given), the compound was called inactive in test [1], in test [2], in [3], in test [4], in [5] and in test [6]. Further, the compound was called inactive in [8] and in test [9]. Besides, the Potency entry in test [7] and in [13] was “inactive” in each case. Besides, the max activation in test [17] was -1.81%.

As to `O=C1CCCCO1`, the compound was classed as inactive in [1], in [2], in test [3], in [4], in test [5] and in test [6]. In addition, the outcome in [9] was inactive. In addition, the Potency result in test [7], in [15], in test [10], in [16], in test [13] and in [14] was “inactive” throughout.
